The full data set covers some 7,900 targets. This sample favours those with a hit. About 0.6% of all pairs of compound and target were hits.

Chain of UniProt P40939 (P40939 whole entry, looked up): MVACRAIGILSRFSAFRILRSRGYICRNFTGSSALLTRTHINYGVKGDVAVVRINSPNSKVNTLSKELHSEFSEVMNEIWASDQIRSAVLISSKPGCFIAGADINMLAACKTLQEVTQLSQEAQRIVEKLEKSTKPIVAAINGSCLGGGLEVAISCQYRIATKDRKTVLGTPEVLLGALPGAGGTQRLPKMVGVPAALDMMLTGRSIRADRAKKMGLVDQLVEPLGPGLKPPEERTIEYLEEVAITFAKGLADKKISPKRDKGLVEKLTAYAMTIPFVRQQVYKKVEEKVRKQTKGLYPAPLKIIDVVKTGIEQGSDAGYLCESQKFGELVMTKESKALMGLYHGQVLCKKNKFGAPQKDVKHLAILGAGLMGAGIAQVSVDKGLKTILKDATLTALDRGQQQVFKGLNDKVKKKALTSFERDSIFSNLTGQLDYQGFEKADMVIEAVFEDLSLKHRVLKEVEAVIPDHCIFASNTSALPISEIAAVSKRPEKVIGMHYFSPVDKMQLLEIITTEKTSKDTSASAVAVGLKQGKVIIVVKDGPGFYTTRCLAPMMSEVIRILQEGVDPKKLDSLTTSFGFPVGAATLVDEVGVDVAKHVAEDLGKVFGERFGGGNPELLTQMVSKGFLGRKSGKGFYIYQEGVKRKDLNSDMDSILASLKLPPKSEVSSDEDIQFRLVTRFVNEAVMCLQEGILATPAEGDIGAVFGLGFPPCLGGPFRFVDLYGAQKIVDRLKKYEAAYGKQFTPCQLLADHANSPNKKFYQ
Chain of UniProt O75146 (O75146 whole entry, looked up): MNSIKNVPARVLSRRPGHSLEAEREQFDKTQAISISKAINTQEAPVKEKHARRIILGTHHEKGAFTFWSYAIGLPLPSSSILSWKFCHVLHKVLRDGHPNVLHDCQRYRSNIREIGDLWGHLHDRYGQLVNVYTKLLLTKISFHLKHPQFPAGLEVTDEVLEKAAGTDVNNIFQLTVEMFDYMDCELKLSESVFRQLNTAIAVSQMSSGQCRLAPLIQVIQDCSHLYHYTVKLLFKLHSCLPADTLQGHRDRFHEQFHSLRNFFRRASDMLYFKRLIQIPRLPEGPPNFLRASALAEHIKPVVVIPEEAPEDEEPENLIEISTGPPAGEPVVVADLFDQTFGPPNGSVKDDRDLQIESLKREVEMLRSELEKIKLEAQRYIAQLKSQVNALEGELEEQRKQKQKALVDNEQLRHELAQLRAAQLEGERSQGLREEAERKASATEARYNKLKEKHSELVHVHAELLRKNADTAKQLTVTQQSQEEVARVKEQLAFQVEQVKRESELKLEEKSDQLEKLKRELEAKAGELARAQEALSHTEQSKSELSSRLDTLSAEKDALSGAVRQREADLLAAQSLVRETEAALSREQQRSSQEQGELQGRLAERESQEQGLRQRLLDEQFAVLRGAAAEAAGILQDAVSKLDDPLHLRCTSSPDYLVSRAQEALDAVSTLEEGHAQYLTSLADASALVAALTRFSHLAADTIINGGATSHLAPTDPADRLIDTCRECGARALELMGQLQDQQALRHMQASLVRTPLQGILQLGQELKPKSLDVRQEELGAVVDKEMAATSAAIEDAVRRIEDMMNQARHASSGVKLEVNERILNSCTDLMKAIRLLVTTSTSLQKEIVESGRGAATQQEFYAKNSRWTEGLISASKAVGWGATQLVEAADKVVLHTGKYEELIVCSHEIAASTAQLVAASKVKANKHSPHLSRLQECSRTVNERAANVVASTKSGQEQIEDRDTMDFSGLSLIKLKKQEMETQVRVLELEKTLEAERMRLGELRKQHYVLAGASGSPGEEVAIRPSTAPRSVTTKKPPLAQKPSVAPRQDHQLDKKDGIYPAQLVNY
Chain of UniProt P09211 (P09211 whole entry, looked up): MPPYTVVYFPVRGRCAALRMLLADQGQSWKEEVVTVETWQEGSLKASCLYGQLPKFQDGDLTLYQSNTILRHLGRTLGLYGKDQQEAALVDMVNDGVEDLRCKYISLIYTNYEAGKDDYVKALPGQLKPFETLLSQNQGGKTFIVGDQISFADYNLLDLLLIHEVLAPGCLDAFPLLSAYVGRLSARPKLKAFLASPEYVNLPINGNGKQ
Chain of UniProt O15117 (O15117 whole entry, looked up): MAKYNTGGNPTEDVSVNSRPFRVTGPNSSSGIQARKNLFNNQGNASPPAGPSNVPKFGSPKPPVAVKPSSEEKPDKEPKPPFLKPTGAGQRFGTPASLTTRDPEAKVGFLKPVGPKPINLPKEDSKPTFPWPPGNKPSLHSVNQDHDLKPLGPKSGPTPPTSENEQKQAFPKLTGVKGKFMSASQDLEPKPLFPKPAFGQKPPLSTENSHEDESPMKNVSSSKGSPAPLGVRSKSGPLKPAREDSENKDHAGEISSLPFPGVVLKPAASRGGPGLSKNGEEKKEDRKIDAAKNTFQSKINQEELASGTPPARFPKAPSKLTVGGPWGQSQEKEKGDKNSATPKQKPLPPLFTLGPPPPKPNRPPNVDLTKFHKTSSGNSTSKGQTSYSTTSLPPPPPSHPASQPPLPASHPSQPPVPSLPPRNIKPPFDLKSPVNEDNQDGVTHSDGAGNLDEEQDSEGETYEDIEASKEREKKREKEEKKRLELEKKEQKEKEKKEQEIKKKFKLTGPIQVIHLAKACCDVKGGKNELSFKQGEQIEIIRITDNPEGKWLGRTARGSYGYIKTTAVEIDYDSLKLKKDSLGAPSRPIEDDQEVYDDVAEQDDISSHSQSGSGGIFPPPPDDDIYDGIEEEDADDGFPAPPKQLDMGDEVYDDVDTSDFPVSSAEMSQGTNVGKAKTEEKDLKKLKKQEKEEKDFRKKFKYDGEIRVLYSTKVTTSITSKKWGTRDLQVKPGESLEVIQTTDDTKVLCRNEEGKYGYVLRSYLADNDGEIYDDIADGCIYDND
Chain of UniProt Q9UJY4 (Q9UJY4 whole entry, looked up): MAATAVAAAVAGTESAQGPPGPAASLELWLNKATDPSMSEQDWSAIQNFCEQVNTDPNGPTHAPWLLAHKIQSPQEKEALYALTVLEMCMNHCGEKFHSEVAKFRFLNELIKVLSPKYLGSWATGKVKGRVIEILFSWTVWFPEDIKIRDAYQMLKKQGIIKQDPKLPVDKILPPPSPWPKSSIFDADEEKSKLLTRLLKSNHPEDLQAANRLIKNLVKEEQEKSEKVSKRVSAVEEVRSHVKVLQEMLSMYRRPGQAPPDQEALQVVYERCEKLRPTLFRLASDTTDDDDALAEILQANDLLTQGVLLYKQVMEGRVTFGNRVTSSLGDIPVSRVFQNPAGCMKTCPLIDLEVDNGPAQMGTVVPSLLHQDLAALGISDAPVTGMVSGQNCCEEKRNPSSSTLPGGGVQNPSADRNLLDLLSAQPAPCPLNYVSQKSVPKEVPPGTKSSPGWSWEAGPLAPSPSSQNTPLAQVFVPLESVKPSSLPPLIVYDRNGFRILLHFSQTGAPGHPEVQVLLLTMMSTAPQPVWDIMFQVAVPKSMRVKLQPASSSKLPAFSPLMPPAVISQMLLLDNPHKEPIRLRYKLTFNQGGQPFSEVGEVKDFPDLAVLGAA
Chain of UniProt Q92947 (Q92947 whole entry, looked up): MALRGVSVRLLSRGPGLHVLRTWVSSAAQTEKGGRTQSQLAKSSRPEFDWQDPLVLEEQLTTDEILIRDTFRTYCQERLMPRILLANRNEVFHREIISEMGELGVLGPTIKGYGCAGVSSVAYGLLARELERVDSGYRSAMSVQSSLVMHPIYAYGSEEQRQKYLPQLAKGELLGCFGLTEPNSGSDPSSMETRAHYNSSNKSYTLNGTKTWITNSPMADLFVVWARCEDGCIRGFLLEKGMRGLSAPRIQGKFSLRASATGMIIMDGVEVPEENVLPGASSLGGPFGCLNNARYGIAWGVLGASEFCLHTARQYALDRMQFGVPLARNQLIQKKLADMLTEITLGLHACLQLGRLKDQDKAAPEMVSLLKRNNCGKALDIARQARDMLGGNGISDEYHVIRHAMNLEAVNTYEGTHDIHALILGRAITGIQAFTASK
Chain of UniProt P11142 (P11142 whole entry, looked up): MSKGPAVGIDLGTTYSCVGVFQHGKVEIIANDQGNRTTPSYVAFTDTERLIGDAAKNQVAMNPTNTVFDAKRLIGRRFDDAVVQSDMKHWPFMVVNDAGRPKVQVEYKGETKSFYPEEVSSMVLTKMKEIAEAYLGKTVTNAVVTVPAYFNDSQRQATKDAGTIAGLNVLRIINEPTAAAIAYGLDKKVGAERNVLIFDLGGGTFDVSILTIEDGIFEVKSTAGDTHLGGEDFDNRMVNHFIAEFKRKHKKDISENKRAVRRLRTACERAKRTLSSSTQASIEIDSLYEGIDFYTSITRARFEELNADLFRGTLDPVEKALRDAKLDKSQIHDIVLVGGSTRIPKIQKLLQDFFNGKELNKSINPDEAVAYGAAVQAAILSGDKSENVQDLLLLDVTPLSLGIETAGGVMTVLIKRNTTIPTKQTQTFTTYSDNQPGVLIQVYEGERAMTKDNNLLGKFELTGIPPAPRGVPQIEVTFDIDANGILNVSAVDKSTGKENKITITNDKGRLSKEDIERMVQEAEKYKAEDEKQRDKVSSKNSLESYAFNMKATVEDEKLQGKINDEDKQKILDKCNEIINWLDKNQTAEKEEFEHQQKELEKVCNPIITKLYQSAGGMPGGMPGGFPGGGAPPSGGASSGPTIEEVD
Chain of UniProt Q86YM7 (Q86YM7 whole entry, looked up): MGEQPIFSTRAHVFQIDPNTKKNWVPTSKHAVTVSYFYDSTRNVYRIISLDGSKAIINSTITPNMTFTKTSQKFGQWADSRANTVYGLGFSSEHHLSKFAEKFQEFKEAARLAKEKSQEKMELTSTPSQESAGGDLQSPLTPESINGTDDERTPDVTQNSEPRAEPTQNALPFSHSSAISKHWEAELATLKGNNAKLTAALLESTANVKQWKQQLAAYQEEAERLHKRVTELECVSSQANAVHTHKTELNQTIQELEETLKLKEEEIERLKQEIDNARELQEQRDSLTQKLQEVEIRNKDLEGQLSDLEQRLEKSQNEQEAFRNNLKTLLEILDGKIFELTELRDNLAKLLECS
Chain of UniProt P63218 (P63218 whole entry, looked up): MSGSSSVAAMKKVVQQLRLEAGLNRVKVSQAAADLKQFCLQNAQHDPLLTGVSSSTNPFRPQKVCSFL

Compound in the assay: CC1=C(C=C(C=C1)NC(=O)C2=CC(=CC=C2)C(C)(C)C#N)NC3=CC4=C(C=C3)N=CN(C4=O)C
Kind of assay: log2 fold change, soluble protein after heating vs DMSO (PISA); higher = thermal stabilisation; K562 cells, 10 uM, 30 min; active = over 0.2 and 3.5 SD of the protein, either way, in both replicates (recomputed). In a few lines:
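K562 cells at 2×10^6 cells/mL were given 10 μM compound for 30 min. Aliquots then went through 3 min of heating across 48°C-58°C, were pooled, and were extracted in PBS with 0.5% NP-40 at 4°C, and the supernatant after 21,000xg for 90 min was quantified by TMTpro 16plex LC-MS/MS with channel sums equalised. Thermal stability relative to control samples, from duplicates, is given as log2 fold change.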
Turning to GIGYF2 (UniProt Q6Y7W6), the log2 fold change is -0.075 (inactive).
The value for HSPA8 (UniProt P11142) was 0.021 (inactive); that for FNTA (UniProt P49354) was -0.035 (inactive).
Consider HOMER1 (UniProt Q86YM7), for which the log2 fold change is -0.049 (inactive).
With GTF2A1 (UniProt P52655), the log2 fold change was -0.086 (inactive).
The value for GNG5 (UniProt P63218) was 0.147 (inactive).
The value for FYB1 isoform 3 (UniProt O15117) was 0.073 (inactive); that for GDPD1 (UniProt Q8N9F7) was 0.003 (inactive); that for FNTB (UniProt P49356) was 0.032 (inactive).
The value for HECTD1 (UniProt Q9ULT8) was 0.04 (inactive).
For the target GGA2 (UniProt Q9UJY4), the log2 fold change was -0.015 (inactive).
The value for GCDH (UniProt Q92947) was -0.017 (inactive).
The value for GABARAPL2 (UniProt P60520) was -0.01 (inactive); that for GNB2 (UniProt P62879) was 0.11 (inactive).
The value for FBXO3 (UniProt Q9UK99) was -0.042 (inactive); that for FKBP7 (UniProt Q9Y680) was -0.052 (inactive).
In the case of GALNT4 (UniProt Q8N4A0), the log2 fold change was 0.008 (inactive).
For HMOX2 (UniProt P30519), the log2 fold change was 0 (inactive).
The value for ICAM1 (UniProt P05362) was -0.055 (inactive); that for GDI1 (UniProt P31150) was 0.007 (inactive).
The value for FANCD2 isoform 1 (UniProt Q9BXW9) was 0.003 (inactive); that for GBF1 (UniProt Q92538) was -0.049 (inactive).
The value for GAGE12F (UniProt P0CL80) was -0.005 (inactive); that for IFT80 isoform 3 (UniProt Q9P2H3) was -0.023 (inactive); that for FBXO42 (UniProt Q6P3S6) was -0.033 (inactive).
Consider HMGN2 (UniProt P05204), for which the log2 fold change was 0.115 (inactive).
The value for HADHA (UniProt P40939) was 0.307 (inactive); that for HEATR5B (UniProt Q9P2D3) was 0.013 (inactive).
The value for GLIPR2 (UniProt Q9H4G4) was 0.156 (inactive); that for GNS (UniProt P15586) was -0.021 (inactive).
The value for HIP1R (UniProt O75146) was -0.028 (inactive).
As for HADHB (UniProt P55084), the log2 fold change is 0.19 (inactive).
The value for GSTP1 (UniProt P09211) was 0.006 (inactive); that for FECH isoform 2 (UniProt P22830) was 0.45 (inactive); that for GTF2H3 (UniProt Q13889) was -0.094 (inactive).

The values above are taken from the supplement of paper PMC10849652.
